# Compound activity as filed in PubChem.
# MgrA DNA FP: S. aureus MgrA-DNA binding modulation. fluorescence polarization. inhibition, % (test concentration not listed). 0.13% of 84,000 active. AID 602314; in the data active means inhibition above about 30%, passing the limit was not always enough;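 further: higher means less MgrA bound to DNA so lower polarization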
# Numbers stand for hits; i = inactive. This is one part of a sample in which hits are shown more often than they occur.
SMILES,MgrA DNA FP
COc1cccc(/C=C2\C(=O)NC(=O)N(c3cccc(OC)c3)C2=O)c1,i
CN1CCCc2cc(CN)ccc21,62.8
CCOc1ccc2nc3c(=O)[nH]c(=O)[nH]c3nc2c1,i
COc1ccc2nc3c(nc2c1)-c1cccc2cccc-3c12,i
CC(=O)NC(=C(C)C)c1ccccc1,i
CCN1CC=C2C(C1)C(c1ccc(Cl)s1)C(C#N)=C(N)C2(C#N)C#N (stereo not given),41.7
CCNC(=S)Nc1sc2c(c1C(=O)OCC)CC(C)(C)OC2,i
CCOC(=O)c1ccc2c(c1)C1C=CCC1C(c1ccc(Cl)cc1Cl)N2 (stereo not given),i
CN(C)CCN(C(=O)C1CCCCC1)c1nc2ccc(Br)cc2s1,i
Cc1ccc(C)c(C(=O)N(CCC#N)Cc2cccnc2)c1,i
CN(C)c1ccc2c3c(cccc13)C(=O)N(c1nc3ccccc3[nH]1)C2=O,i
O=S(=O)(c1cccc(C(F)(F)F)c1)N1CCCC1c1cccnc1 (stereo not given),i
Cc1cc(Cl)ccc1Oc1ccc(N)cn1,i
CCOC(=O)c1cnc2ccccc2c1NCCCO,i
Cc1ccc2c(c1C)NC(C(=O)O)C1CC=CC21 (stereo not given),64
Cc1ccc(C)n1-c1sccc1C(=O)O,88.5
COC(=O)C1=C(C)N2[C@@H](C=C1)[C@@](C#N)(C(N)=O)[C@@H](c1ccccc1)[C@@H]2C(=O)OC,60
Cc1ccc(S(=O)(=O)/C(C#N)=C/c2ccccc2)cc1,i
c1ccc(-c2nnc(CN3CCCCCC3)o2)cc1,i
O=C(O)c1cc2c3c(c1)C1C=CCC1C(c1ccccc1F)N3CC1CC=CC21 (stereo not given),74.1
CN1C(=O)/C(=C\C(=O)c2cccs2)c2ccccc21,i
O=C(NC1(C(=O)O)CC1)OCC1c2ccccc2-c2ccccc21,i
CCOC(=O)c1nc2c([nH]1)C(c1ccncc1)C(C#N)=C(N)O2 (stereo not given),i
CCN1CCCC1CNC(=O)c1csc2c1CCCCC2 (stereo not given),i
COc1ccc(C(=O)CSc2nnc(-c3ccco3)c(-c3ccco3)n2)cc1,51
SMILES,MgrA DNA FP
N#Cc1c(OCC(F)(F)F)ccc(SCc2ccccc2)c1OCC(F)(F)F,i
O=C1NC(=O)N(C2CCCCC2)C(=O)/C1=C\C=C\c1ccco1,i
CCOC(=O)c1ccc2c(c1)C1C=CCC1C(c1ccccc1F)N2 (stereo not given),i
Cc1nn(C)c(C)c1-n1nncc1C,i
CCC(NC)c1ccco1 (stereo not given),i
C(/C=C/c1ccco1)=NN1CCN(C2c3ccccc3-c3ccccc32)CC1,i
CCSc1ccc2c3c(cccc13)C(=O)N(NCCO)C2=O,i
O=C(Nc1ccccc1Cl)c1ccc2c(c1)C(=O)N(Cc1ccco1)C2=O,i
CCN1C=C(C(=O)OC)C(c2cc3c(cc2Br)OCO3)C(C(=O)OC)=C1,i
c1cc2c(cc1CNc1ccc(N3CCCC3)cc1)OCO2,i
Cc1ccc(/C=C2\CC/C(=C\c3ccc(C)o3)C2=O)o1,i
CCOC(=O)c1cnn(C(=O)c2c(C)nc3ccccn23)c1N,i
COc1ccc([C@H]2Sc3ccccc3N(CCN(C)C)C(=O)[C@H]2OC(C)=O)cc1,96
CCCc1cc(=O)[nH]c(SCc2nc3ccccc3[nH]2)n1,i
O=C1OC(c2ccccc2)OC(=O)C1=Cc1cccc(OCc2ccccc2)c1 (stereo not given),55.8
Cc1nc2ccccn2c1-c1ccnn1C(=O)c1ccc(Cl)cc1,i
CCN1C(=O)/C(=C/c2ccccc2NC(C)=O)OC1=S,i
CNC(=S)Nc1ccc(C)cc1,i
CCOC(=O)C(C)n1cnc2c(cnn2-c2ccc(F)cc2)c1=O (stereo not given),i
CCNC(=S)Nc1ccc(F)cc1,i
Cc1ccc(C#N)c(=O)[nH]1,i
O=C(CC(c1ccccc1)c1ccccc1)N1CCc2ccccc2C1,i
O=C1c2ccccc2C(=O)c2c(NC3CCCCC3)ccc(Nc3ccc(Oc4ccccc4)cc3)c21,i
O=C(CN1C(=O)CCc2ccccc21)NCc1ccccc1,i
Cc1ccc(/C=C2\SC(=O)NC2=S)o1,81.0
SMILES,MgrA DNA FP
COCCNC(=O)Nc1ccc2c(c1)nc(C)n2C,i
COc1ccc(CCn2c(=O)c3ccccc3n(CC(=O)N(C)c3ccccc3)c2=O)cc1OC,i
CN1CCC(=NNC(=O)CCSc2ccc(Cl)cc2)CC1,i
Nc1cccc2c1C(=O)c1ccccc1-2,53
Cn1c(SCC(=O)c2ccc(F)cc2)nnc1-c1ccco1,i
CCc1cc(=O)[nH]c(=S)[nH]1,i
CC(=O)NN1C(=O)c2cccc3c(N(C)C)ccc(c23)C1=O,61
O=C(Nc1cc(Cl)ccc1Cl)C1COc2ccccc2O1 (stereo not given),i
COc1ccccc1N1CCN(C(=O)CN(c2ccccc2OC)S(C)(=O)=O)CC1,i
